Sm TGR block: S. mansoni TGR enzyme inhibition. Q962Y6. Potency, µM (highest dose often 114 µM), without a hit: at the highest dose activity change, negative = inhibition, hits mostly inhibitors. actives 3% (n = 360,000). purified TGR, DTNB reduction, TNB absorbance 405 nm; further: potency means the concentration at half of the fitted maximal effect; on the % scale 0 is the no-effect control and ±100 the full control effect; nearly all actives have a fitted effect of over 60% in size
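First, TGR (20 nM dispensed) and NADPH were mixed with compound. Second, a 15 min room-temperature incubation followed. Third, further NADPH and then DTNB were added to start the reaction. Finally, TNB absorbance was monitored kinetically.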
Tb PYK inh: T. brucei pyruvate kinase inhibition; Q57TT1; TbPYK enzyme, Kinase-Glo Plus ATP luminescence, 45 min; Potency, µM (series often up to 76.8 µM), for inactives: at the top dose activity, negative = inhibition, usual class: inhibitors; actives 0.12% (n = 410,000); AID 624173; further: potency means the concentration at half of the fitted maximal effect; on the % scale 0 is the no-effect control and ±100 the full control effect; nearly all actives have a fitted effect of over 50% in size
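Activity of T. brucei pyruvate kinase was followed by Kinase-Glo Plus luminescence after the enzyme reacted 45 min at room temperature with 130 uM ADP (final) and substrate. Test compounds were added before ADP at multiple concentrations.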
Cycloheximide cs: affects cycloheximide protein synthesis inhibition readout, counter-screen | cell reporter, cycloheximide protein synthesis inhibition counterscreen | max response, % | AID 2314 | actives 12% (n = 300,000); in the data active means max response mostly above about 13%, no sharp cut-off; inactive means mostly below about 14%; further: read at 38.3 µM for the half of the compounds with a filed dose; 0% is about no effect
Giardia FBPA inh: Giardia lamblia aldolase inhibition; A8B2U2; actives 0.71% (n = 290,000); Potency, µM (titrated, usually from 59.6 µM), for inactives: at the top dose activity, negative = inhibition, most hits filed as inhibitors; purified Giardia FBPA; further: potency means the concentration at half of the fitted maximal effect; on the % scale 0 is the no-effect control and ±100 the full control effect; nearly all actives have a fitted effect of over 55% in size
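40 nM FBPA preincubated 10 min at RT with compound (up to 57.5 uM final), then substrate plus GAPDH/TPI/NAD/arsenate coupling and diaphorase/resazurin added. Fluorescence read after 20 min at RT, 525/598 nm.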
LmPK inh: blocks Leishmania mexicana pyruvate kinase activity; Q27686; purified LmPK, Kinase-Glo ATP luminescence, 1 h; Potency, µM (doses to about 57.5 µM), for inactives: at the top dose activity change, negative = inhibition, actives largely listed as inhibitors; actives 0.37% (n = 290,000); AID 1721; further: potency means the concentration at half of the fitted maximal effect; on the % scale 0 is the no-effect control and ±100 the full control effect
Target sequence (Q27686 whole entry, looked up): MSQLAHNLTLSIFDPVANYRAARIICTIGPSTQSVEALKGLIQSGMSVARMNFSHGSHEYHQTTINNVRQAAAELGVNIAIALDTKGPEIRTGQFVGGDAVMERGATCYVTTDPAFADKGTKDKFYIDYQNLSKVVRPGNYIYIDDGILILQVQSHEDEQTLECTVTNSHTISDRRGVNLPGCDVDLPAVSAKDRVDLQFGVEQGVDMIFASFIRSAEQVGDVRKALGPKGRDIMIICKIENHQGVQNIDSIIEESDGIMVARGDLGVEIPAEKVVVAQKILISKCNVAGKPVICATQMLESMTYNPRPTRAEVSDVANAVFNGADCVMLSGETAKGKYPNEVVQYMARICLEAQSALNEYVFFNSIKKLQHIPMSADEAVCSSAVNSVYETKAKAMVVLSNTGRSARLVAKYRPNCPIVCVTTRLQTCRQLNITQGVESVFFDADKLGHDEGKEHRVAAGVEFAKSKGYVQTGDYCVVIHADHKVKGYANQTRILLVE
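Kinase-Glo luminescence read after 1 h RT reaction of 0.1 nM LmPK with 0.5 mM PEP and 0.1 mM ADP. Activity scaled between uninhibited and enzyme-free controls.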
Shiga toxin inh: inhibitors of Shiga toxin in Vero cells; Vero cells, Shiga toxin protein synthesis inhibition reporter; inhibition, % at 38.7 µM; actives 9.2% (n = 290,000); AID 2315; in the data active means inhibition mostly above about 28%, no sharp cut-off; inactive means mostly below about 43%; further: 0% is about no effect
Active calls of the source: *; u = inconclusive; x = not tested or not shown; + = active, no number; [ ] = remark or other dose. This is one part of a sample in which hits are shown more often than they occur. Unless noted, the call rests on the fitted dose curve; in most records, active means well fitted curve in the direction sought with a large enough effect; inconclusive means small, poorly fitted or top-dose-only effect, or another doubt; inactive means no such curve, though single readings can be large; an effect the other way counts as inactive or inconclusive.

SMILES	Sm TGR block	Tb PYK inh	Cycloheximide cs	Giardia FBPA inh	LmPK inh	Shiga toxin inh
COc1ccc2c(Sc3ccc(Cl)cc3)c(C(=O)N3CCCCC3)[nH]c2c1	-11%	-1%	x	x	x	x
O=[N+]([O-])c1ccccc1OCCCn1cnc2ccccc21	0%	20%	34*	u	0%	54*
O=C(O)c1cc(-c2ccc(/C=C3/SC(=S)N(Cc4ccccc4)C3=O)o2)ccc1Cl	25µM*	-13%	29*	u	8%	63*
COc1cc(NC(=O)Cn2c(=O)n(Cc3ccccc3Cl)c(=O)c3cc(OC)c(OC)cc32)cc(OC)c1	1%	-3%	x	x	x	x
CC(=O)c1c(C)[nH]c(C(=O)OCc2cccc(C)c2)c1C	1%	-1%	36*	0%	-2%	95*
CCCS(=O)(=O)c1nc(S(=O)(=O)c2ccc(C)cc2)c(NCc2ccccc2Cl)s1	-24%	8%	x	x	x	x
Cc1nc(N=Nc2cc([N+](=O)[O-])ccc2Cl)c(COP(=O)(O)O)c(C=O)c1O	x	x	-11	22µM*	x	-11
CCOc1ccccc1CNC(=O)CCn1cccn1	-1%	1%	x	x	x	x
Cc1nn(C)cc1CN(C)C(=O)c1cc2nc(-c3ccco3)cc(C(F)(F)F)n2n1	35µM*	1%	10	-20%	19%	9
COc1ccc(CNCC(O)COc2ccc3[nH]c(=O)ccc3c2)cc1OC (configuration not stated)	x	-6%	x	x	x	x
COc1ccc(-n2c(Cc3ccccc3)nnc2SCc2nc(-c3cccs3)no2)cc1	1%	-3%	x	x	x	x
COc1ccc(/C=N/NC(=O)c2cnccn2)c(OC)c1OC	11%	1%	20	-11%	0%	16
O=C(COC(=O)CCC(=O)c1cccs1)Nc1cccc(F)c1	-3%	-11%	x	x	x	x
O=C1CN(c2nc(-c3cccnc3)nc3sc4c(c23)CCCC4)CCN1	-1%	0%	7	-3%	11%	4
COc1ccc(C(=O)NC(=S)Nc2ccc(CN3CCCCC3)cc2)cc1Cl	40µM*	1%	-7	-19%	0%	-3
CC(C)C(=O)NC(Oc1ccccc1Cl)C(Cl)(Cl)Cl (configuration not stated)	25µM*	-2%	-2	0%	10%	-7
O=C(/C=C/c1ccc(Cl)cc1)c1ccc([N+](=O)[O-])o1	u	1%	x	x	x	x
Cc1cc(C)nc(OC(=O)c2ccc(Cl)cc2Cl)n1	22µM*	x	17*	-4%	-1%	-17
O=C(NCc1csc(-c2ccccc2)n1)c1cc(F)cc2c1OCOC2	-2%	-4%	45*	2%	5%	83*
COc1ccc(C(=O)NNc2ncnc3c2cnn3-c2ccc(C)c(Cl)c2)cc1	-1%	0%	x	x	x	x
Nc1nnc(SCCCC(=O)c2ccc(F)cc2)s1	-2%	0%	33*	0%	-3%	+
O=C(O)[C@@H](O)[C@@H](O)[C@@H](O)[C@@H](O)C(=O)O (tested in a mixture with another compound)	x	-6%	x	0%[21.7 µM]	x	x
COc1ccc(C2C=C(c3ccc(F)cc3)Nc3nc(-c4ccc(Cl)cc4)nn32)cc1 (configuration not stated)	1%	-3%	x	x	x	x
O=c1c2cc(F)ccc2sn1-c1ccccc1Cl	x	11µM*	x	x	x	x
Cc1ccc(S(=O)(=O)/C=C2\NC(=O)CS2)cc1	-22%	0%	3	19%	-7%	-6
SMILES	Sm TGR block	Tb PYK inh	Cycloheximide cs	Giardia FBPA inh	LmPK inh	Shiga toxin inh
O=C1C=CC(=O)C(Cl)=C1	x	x	16	u	x	53
CCS(=O)(=O)/N=C(\N)c1ccccc1	4%	-1%	30*	8%	2%	22
Cc1cccc2cc(CN(CC3CCCO3)C(=O)c3ccco3)c(=O)[nH]c12 (configuration not stated)	35µM*	-16%	-6	4%	2%	-11
Cc1ccc(S(=O)(=O)Nc2ccc(-c3cn4ccc(C)cc4n3)cc2)cc1	-5%	1%	8	-19%	2%	19
O=C(/C=C/c1c[nH]c2ccccc12)c1c(O)n(CCc2ccccc2)c(=O)[nH]c1=O	-20%	-4%	21*	-12%	5%	29
Cc1ccc(Sc2ncccc2COC(=O)NC(C)C)cc1	10%	8%	37*	5%	0%	118*
Oc1c(Cl)cc(Cl)c2cccnc12	16µM*	-8%	-1	u	3%[11.5 µM]	-1
O=C(CCCOc1ccccc1)NCCc1ccccc1	-13%	9%	14*	1%	5%	29
CCN(CC)c1ccc(/C=N/NC(=O)c2ccoc2C)cc1	30%	u	25*	-9%	14µM*	45*
Cc1nc2ccc(NC(=O)NCCCO)cc2s1	-1%	0%	16*	0%	-4%	49*
C/C(CC(=O)Nc1ccc(Cl)cc1C(F)(F)F)=N\NC(=O)c1ccccn1	-8%	-1%	41*	15%	2%	76*
Cc1cc(C)cc(OCC(=O)Nc2ccc(F)cc2)c1	1%	u	14	2%	6%	36
O=C1Nc2ccccc2Nc2ccc([N+](=O)[O-])cc21	-16%	-8%	4	-19%	-8%	9
CC(C)(C)c1ccc(-c2nnc3sc(-c4ccccn4)nn23)cc1	0%	u	46*	-16%	-2%	91*
CCOC(=O)C1(Cc2ccccc2Cl)CCN(C(=O)CCn2ccnc2C)CC1	-24%	0%	42*	-4%	-2%	68*
COc1cccc(CN2CCCN(Cc3ccc(F)cc3)S2(=O)=O)c1	5%	-3%[15.4 µM]	x	x	x	x
CCS(=O)(=O)c1ccc2oc(Nc3ccccc3Cl)nc2c1	6%	-15%	45*	x	-21%	80*
Oc1ccccc1-c1cc(C(F)(F)C(F)F)nc(-c2ccccc2)n1	89µM*	0%	0	-2%	5%	-3
CC(O)(CS(=O)(=O)c1cccc(C(F)(F)F)c1)C(=O)Nc1ccc(C(F)(F)F)cc1 (configuration not stated)	-31%	-6%	0	-8%	1%	-2
COc1cc(C(=O)Nc2nnc(SCC(=O)NCC3CCCO3)s2)cc(OC)c1OC (configuration not stated)	-9%	1%	2	x	-6%	24
O=C(Nc1ccccc1Br)c1cc(=O)c2ccccc2o1	-13%	2%	23	-13%	-1%	99*
CC(=O)c1[nH]c(C)c(C(=O)NCc2ccc(Cl)cc2)c1C	-6%	3%	x	x	x	x
COc1ccc(Cl)cc1C(=O)Nc1sc2c(c1C(=O)OC(C)C)CCCC2	11%	1%	x	x	x	x

Assay outcomes as filed in PubChem BioAssay.
